Bioassay records as filed in PubChem BioAssay.
TWEAK-Fn14 inh: TWEAK-Fn14 signaling inhibition. AID 1159606. inhibition, % at 10 µM. TWEAK-stimulated Fn14 reporter cells, luciferase luminescence, 8 h. 2% of 360,000 active; in the data active means inhibition above about 50%
KKLEB cytotox: CF airway cell cytotoxicity counter-screen. KKLEB CF airway cells viability, ATPlite luminescence, overnight; active compounds read low; cells stimulated with P. aeruginosa culture filtrate. activity change (cytotoxicity), % at 5 µM. 0.36% of 360,000 active. AID 602141;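 active means corrected activity change at or below -50% at 5 µM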
CF NFkB block: inhibitors of cystic fibrosis induced NF-kB; inhibition, % at 5 µM; KKLEB NF-kB-GFP reporter, PAF-induced, GFP fluorescence overnight; 0.86% of 360,000 active; AID 588850;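 active means at least 50% inhibition at 5 µM, scaled per plate between neutral and stimulator controls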;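 further: PAF is a Pseudomonas aeruginosa culture filtrate used as stimulus; plate controls were PAF-stimulated DMSO wells for no effect and unstimulated DMSO wells for full effect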
HIF-2a inh: HIF-2a inhibition | 0.72% of 360,000 active | 786-0 RCC cells HIF-2a reporter, luciferase luminescence, overnight | inhibition, % at 18.8 µM;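 active means inhibition of the luminescence signal of 40% or more relative to plate controls, in a single-dose primary screen at 18.75 µM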
TROY signal inh: inhibitors of TROY-dependent NF-kB signaling; 0.98% of 360,000 active; inhibition, % at 10 µM; AID 1347056; Q293 LMP1-TROYcd NF-kB luciferase reporter, 4 h;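 active means compounds whose plate-normalised and pattern-corrected inhibition of the luciferase reporter signal at the single screening dose is 50% or more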
Peg3 promoter: inhibitors of Peg3 promoter; 1.7% of 360,000 active; AID 588405; HeLa PEG-Prom luciferase reporter, luminescence, overnight; inhibition, % at 20 µM;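 active means inhibition of at least 50% at 20 µM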
An asterisk follows results filed as active; . = not tested or not shown. Compounds with a hit are over-represented: about 4% of the library has one in this group of screens.

SMILES	TWEAK-Fn14 inh	KKLEB cytotox	CF NFkB block	HIF-2a inh	TROY signal inh	Peg3 promoter
Cc1cccc2c3nc4ccccc4nc3n(C)c12	54*	6	-60	-161	-32	-179
COc1cccc2c1C(=O)c1c(O)c3c(c(O)c1C2=O)C[C@@](O)(C(=O)CO)C[C@@H]3O[C@H]1C[C@H](N)[C@@H](O)[C@H](C)O1	88*	-54*	70*	4	-3	94*
COc1ccc(OCc2cc(C(=O)N(C)C3CCOCC3)no2)c2ccccc12	79*	-20	-35	-177	-34	-255
O=C(C=Cc1cccnc1)c1ccccc1	50	6	-10	-25	2	79*
Cc1oc(-c2cccc3ccccc23)nc1CN1CCN(c2ncnc3ccccc23)CC1	69*	-29	28	16	42	17
Cc1nc2ccc(NC(=O)c3ccc(Cl)c(S(=O)(=O)N(C)c4ccccc4)c3)cc2s1	96*	16	-12	26	56*	30
COc1ccccc1N1CC(C(=O)OC(C)C(=O)Nc2ccc(F)cc2)CC1=O (stereo not given)	-3	-11	14	-2	-17	-2
COc1ccc(N2CC(C(=O)Nc3ccc4c(c3)OCCO4)CC2=O)cc1 (stereo not given)	42	-2	-1	12	-7	18
O=C(COC(=O)Cc1ccsc1)Nc1ccc(Br)cc1F	-8	14	-16	-8	-17	-4
CCC(C)n1c(=S)[nH]c2c(sc3ccc([N+](=O)[O-])cc32)c1=O (stereo not given)	23	-50	54*	4	29	10
Cc1cc(C)c(O)c(-c2cc(C(=O)Nc3ccc(S(=O)(=O)N4CCOCC4)cc3)[nH]n2)c1	63*	3	7	-5	70*	59*
COc1cc(/C=C2\SC(=S)N(CCC(=O)N3CCN(C)CC3)C2=O)cc(OC)c1OC	-16	3	10	0	-1	17
CC1CCCCN1C(=O)COC(=O)c1ccc(=O)n(Cc2ccccc2)n1 (stereo not given)	-3	10	-2	-1	6	-1
CCOc1cc(CNC2CCCC2)cc(Cl)c1OCc1ccccc1	-13	-4	-4	20	9	57*
CCOc1cc(C(=O)CSc2nnc(CNc3ccc(Cl)cc3)o2)ccc1NC(=O)CC	-48	2	5	3	7	66*
CC1CCc2nc(NC(=O)Cc3cccs3)sc2C1 (stereo not given)	-23	-8	17	-290	-46	-352
O=C1C(Cl)=C(N2CCN(c3ccccc3[N+](=O)[O-])CC2)C(=O)c2ccccc21	39	-11	30	23	41	101*
OC(CN(Cc1ccccc1)Cc1ccccc1)c1ccccc1 (stereo not given)	-5	-8	-6	3	3	11
Cc1ccc(/C=C/C(=O)NC2=NCCS2)cc1	52*	-8	-1	-21	29	-195
O=C(OCc1cc(=O)n2ccsc2n1)c1ccccc1NCCO	11	-1	18	-43	2	-32
CCOC(=O)N1CCN(C(=O)CSCC(=O)Nc2nc(-c3ccc(-c4ccccc4)cc3)cs2)CC1	93*	4	-34	-206	57*	-129
COCCc1nc2ccc(C(=O)N(C)Cc3cccc(-n4nc(C)cc4C)c3)cc2o1	-2	8	-64	-8	60*	0
O=C(Nc1cc(S(=O)(=O)N2CCCCC2)ccc1Cl)c1ccc(F)cc1	0	0	13	10	12	17
Cc1ccc2nc3sc(C(=O)Nc4c(C)[nH]c(=O)[nH]c4=O)c(N)c3cc2c1	53*	-1	1	-33	8	-82
CCC(C(=O)NCCCN1CC(C)CC(C)C1)n1nc(C)c2sc3ccccc3c2c1=O (stereo not given)	-2	-16	-6	8	-9	13
SMILES	TWEAK-Fn14 inh	KKLEB cytotox	CF NFkB block	HIF-2a inh	TROY signal inh	Peg3 promoter
COc1ccccc1C1NC(=O)NC(C)=C1C(=O)OCC1CCCCC1 (stereo not given)	-4	-2	4	6	17	14
N=c1cc(C2(O)CCCCC2)n2c(nc3ccccc32)s1	64*	-6	-5	-54	27	-145
CCOC(=O)C1CCN(CC(=O)c2ccc(O)c(C)c2O)CC1	-8	5	9	14	-10	10
COC(=O)c1ccc2c(c1)C(NC(C)=O)CCc1cc(OC)c(OC)c(OC)c1-2 (stereo not given)	13	-13	59*	23	1	-40
O=S1(=O)N[C@H](Cc2ccccc2)COc2cccc(N3CCC[C@@H]3CO)c21	20	.	.	12	-6	.
Cc1nc2ccc(NS(=O)(=O)c3cccc([N+](=O)[O-])c3)cc2s1	17	-20	27	8	5	0
Cc1cccc2c1NC(=O)C2(c1ccc(O)cc1)c1ccc(O)cc1	5	-45	48	24	1	27
Cc1cc(C(=O)CCl)c(C)n1CCc1ccc(F)cc1	9	-10	18	-5	-9	56*
CCc1cc(C(=O)N(CCCOC)c2c(N)n(Cc3ccccc3)c(=O)[nH]c2=O)sc1C	2	6	-21	10	71*	7
O=S(=O)(Nc1ccccc1F)c1ccc(Cl)nc1	17	-1	11	9	14	6
O=C(c1ccc(-c2ccccc2)cc1)c1ccccc1C(=O)N1CCOCC1	14	-11	-14	-22	-1	-23
Cc1ccc(C)c(Cn2nc(-c3ccccc3)ccc2=O)c1	-18	-2	-6	18	56*	49
Cc1cc(=O)oc(C)c1C(=O)N1CCCc2ccccc21	97*	1	3	10	12	4
Cc1nc2ccccc2c(N)c1C(=O)/C=C/c1ccccc1	34	-12	-14	-10	22	72*
CSc1nccn1C(=O)c1ccccc1[N+](=O)[O-]	108*	7	-23	13	-9	6
O=C(CN1CCc2cc3c(cc2C1)OCCCO3)Nc1c(F)cccc1F	15	-28	-5	-3	21	23
COCCn1c(C)cc(C(=O)CSc2nc3ccccc3s2)c1C	51*	-8	-3	5	60*	-49
